Screening results deposited in PubChem BioAssay by Pan Lab, Icahn School of Medicine at Mount Sinai.
ROC1-CUL1 inh: inhibitors of human ROC1-CUL1 ubiquitin ligase activity. actives 0.6% (n = 140,000). inhibition, % at 10 µM. in vitro K48 di-Ub FRET, acceptor:donor ratio, 45 min; in the data active means inhibition above about 25%
The depositor's hits bear a star. Shown is part of a subset that was picked to be rich in hits.

SMILES | ROC1-CUL1 inh
CCNC(=O)c1cn(CCc2ccccc2)cc(C(=O)N2CCCC(c3ccccc3)C2)c1=O (centres undefined) | -1.4
CCOc1cccc(CNc2ccc(O)cc2)c1OCc1ccccc1Cl | -2.8
CCCN1C(=O)C(C#N)=C(C)/C(=C\c2ccc(-c3ccccc3)o2)C1=O | 7.8
O=C(Cc1ccccc1Cl)c1ccc(O)c(O)c1O | 100.9*
COC(=O)c1c(C)sc(-c2c(-c3cccc(OC)c3)[nH]c3c2c(=O)[nH]c(=O)n3C)c1O | 23.8
Fc1ccc(Nc2nc(Nc3ccc(F)cc3F)nc(N3CCOCC3)n2)cc1 | -3.5
O=C1NN=C2N=C(C(F)(F)F)C=C(C(F)(F)F)C12 (centres undefined) | 97.4*
O=C(COc1ccccc1-c1ccnn1-c1ccccc1)N/N=C/c1coc2ccc(Cl)cc2c1=O | 60.0*
CCOC(=O)c1cccc(NC(=O)COc2ccc(Br)cc2C(C)(C)C)c1 | -7.5
CCN=C1CC=C(Br)C=C(C(=O)/C=C/c2ccc(Br)cc2)C1=O | 93.5*
N#CC1C=C(C(=O)O)C(=O)N=C1SCc1ccccc1Cl (centres undefined) | 73.1*
Nc1c(C(=O)Nc2ccccc2F)sc2nc3c(cc12)CCCCC3 | 2.3
Cc1cc(C)c(S(=O)(=O)NC2CCCCC2)cc1S(=O)(=O)NC1CCCCC1 | -3.1
COC(=O)c1ccc2ncccc2c1 | -16.5
COc1cc(/C=C2\C(=O)NN(c3ccccc3)C2=O)cc(Br)c1OC(=O)C12CC3CC(CC(C3)C1)C2 | 27.4*
CCOC(=O)c1c(NC(=O)CCCC(=O)O)sc(C)c1-c1ccc(F)cc1 | 3.0
Cc1ccc(-c2n[nH]c(=S)n2/N=C/C=C/c2ccco2)cc1 | 6.4
O=C(c1ccc2nc3ccccc3c(=O)n2c1)N1CCN(c2ccccc2)CC1 | 1.8
N#CC(N=Nc1ccc(Cl)cc1Cl)C(=O)c1ccccc1Cl (centres undefined) | -0.4
COc1cc(/C=C2\C(=O)N(c3ccc(Cl)cc3)N=C2C(F)(F)F)ccc1OC(=O)c1ccco1 | -3.3
Cn1c(=O)c2c(nc(SCC(=O)Nc3ccc(OC(F)(F)Cl)cc3)n2Cc2ccc(C(C)(C)C)cc2)n(C)c1=O | -2.8
COc1ccccc1CN(C)Cc1cnc(S(C)(=O)=O)n1CC1CCCO1 (centres undefined) | 4.1
